Many of the other results were omitted from the sample, so hits are more common in it than they were.
GCN5L2 inh – qHTS Assay for Inhibitors of GCN5L2 | Histone acetyltransferase KAT2A (Homo sapiens), Q92830 | GCN5L2 HAT assay, ThioGlo1 CoA-SH fluorescence | Potency, µM (titrated, usually from 58.9 µM), for the others: at the top dose activity change, negative = inhibition, usual class: inhibitors | 390,000 compounds, 0.21% hits | AID 504327, 2011
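Compounds, pin-transferred from DMSO stocks, meet 20nM GCN5L2 for 15 min before the reaction begins with H3(1-25) peptide (75uM) and acetyl-CoA (70uM). Thiol-reactive ThioGlo1 reports CoA release over 20 min at room temperature.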
APEX1 inh – qHTS Assay for Inhibitors of the Human Apurinic/apyrimidinic Endonuclease 1 (APE1); Potency, µM (series often up to 65.8 µM), for the others: at the top dose activity change, negative = inhibition, most hits filed as inhibitors; recombinant APE1, TAMRA/BHQ-2 abasic DNA cleavage fluorescence; 350,000 compounds, 0.35% hits; DNA repair nuclease/redox regulator APEX1 (Homo sapiens), P27695;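 also: plate controls were vehicle for no effect and reference inhibitor for full effect; nearly all actives have a fitted effect of over 55% in size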
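Quantitative HTS: incision of a TAMRA/BHQ-2 double-stranded substrate bearing a tetrahydrofuran abasic site by 0.75 nM APE1 raises fluorescence. Substrate 50 nM final, added after 15 min compound preincubation at room temperature; progress as third-minus-first kinetic read difference.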
RECQ1 helicase – qHTS Assay for Inhibitors of RecQ-Like Dna Helicase 1 (RECQ1) | ATP-dependent DNA helicase Q1 (Homo sapiens), P46063 | RECQ1 DNA unwinding, red fluorescence kinetic read | Potency, µM (series often up to 57.3 µM), without a hit: top-dose activity, negative = inhibition, most hits filed as inhibitors | 240,000 compounds, 0.54% hits | AID 2549, 2010;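 also: plate controls were vehicle for no effect and no enzyme for full effect; nearly all actives have a fitted effect of over 30% in size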
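RECQ1T1 50 nM; forked duplex (20 bp + 30-nt ss tails) 200 nM, ATP 2 mM final; pH 8.0, 2 mM MgCl2, 2.5 ug/ml poly(dI-dC); 15 min compound preincubation; discontinuous kinetic read over 2 h at RT.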
BLM inh – qHTS Assay for Inhibitors of Bloom's syndrome helicase (BLM). AID 2528, 2010. RecQ-like DNA helicase BLM (Homo sapiens), P54132. recombinant BLM DNA unwinding, fluorescence dequenching. Potency, µM (highest dose often 56.1 µM), without a hit: at the top dose activity change, negative = inhibition, most hits filed as inhibitors. 350,000 compounds, 0.2% hits;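 also: plate controls were vehicle for no effect and no enzyme for full effect; nearly all actives have a fitted effect of over 35% in size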
Target sequence (P54132 whole entry, looked up): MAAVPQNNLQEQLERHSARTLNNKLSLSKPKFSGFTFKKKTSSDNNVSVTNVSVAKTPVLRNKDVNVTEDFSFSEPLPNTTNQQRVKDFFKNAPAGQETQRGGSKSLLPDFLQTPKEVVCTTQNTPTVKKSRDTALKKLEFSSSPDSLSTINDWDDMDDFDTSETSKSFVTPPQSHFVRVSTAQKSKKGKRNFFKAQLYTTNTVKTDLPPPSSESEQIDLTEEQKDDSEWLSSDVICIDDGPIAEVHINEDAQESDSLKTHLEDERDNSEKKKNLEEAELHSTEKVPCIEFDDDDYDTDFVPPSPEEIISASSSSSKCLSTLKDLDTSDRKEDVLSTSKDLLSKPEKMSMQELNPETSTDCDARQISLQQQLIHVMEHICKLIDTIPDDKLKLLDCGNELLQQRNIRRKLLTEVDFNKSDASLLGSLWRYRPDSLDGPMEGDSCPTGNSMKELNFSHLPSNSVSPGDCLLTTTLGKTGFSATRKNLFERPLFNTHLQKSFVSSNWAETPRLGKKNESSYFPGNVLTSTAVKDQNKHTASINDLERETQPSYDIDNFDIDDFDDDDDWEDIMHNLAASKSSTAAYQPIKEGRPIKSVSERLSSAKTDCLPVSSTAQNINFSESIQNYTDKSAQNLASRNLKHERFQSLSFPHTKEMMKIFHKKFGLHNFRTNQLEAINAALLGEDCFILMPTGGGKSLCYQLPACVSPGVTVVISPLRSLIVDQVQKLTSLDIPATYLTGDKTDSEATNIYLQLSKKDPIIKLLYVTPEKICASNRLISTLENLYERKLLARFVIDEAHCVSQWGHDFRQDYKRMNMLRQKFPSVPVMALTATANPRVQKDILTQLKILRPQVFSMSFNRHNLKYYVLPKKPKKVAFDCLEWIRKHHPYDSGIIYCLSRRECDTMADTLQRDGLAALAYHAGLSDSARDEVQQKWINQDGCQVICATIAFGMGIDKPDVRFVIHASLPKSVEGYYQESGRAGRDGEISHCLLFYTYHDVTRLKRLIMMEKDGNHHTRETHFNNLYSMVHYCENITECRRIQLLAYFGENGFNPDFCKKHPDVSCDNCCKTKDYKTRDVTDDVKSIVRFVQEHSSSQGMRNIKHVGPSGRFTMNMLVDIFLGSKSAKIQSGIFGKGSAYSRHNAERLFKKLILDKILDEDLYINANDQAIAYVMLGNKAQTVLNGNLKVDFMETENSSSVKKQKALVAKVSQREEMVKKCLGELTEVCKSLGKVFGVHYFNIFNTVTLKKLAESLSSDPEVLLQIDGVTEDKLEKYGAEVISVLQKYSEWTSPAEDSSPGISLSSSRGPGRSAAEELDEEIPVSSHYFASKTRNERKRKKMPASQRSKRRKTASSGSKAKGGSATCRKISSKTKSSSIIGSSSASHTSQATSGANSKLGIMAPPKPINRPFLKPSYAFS
L3MBTL1 block – qHTS Assay for the Inhibitors of L3MBTL1. Lethal(3)malignant brain tumor-like protein 1 (Homo sapiens), Q9Y468. AlphaScreen L3MBTL1–H3K9me1 peptide binding. Potency, µM (titrated, usually from 57.1 µM), without a hit: at the highest dose activity, negative = inhibition, usual class: inhibitors. 230,000 compounds, 0.66% hits. AID 485360, 2010; also: nearly all actives have a fitted effect of over 60% in size
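Read-out is AlphaScreen signal from streptavidin donor and nickel chelate acceptor beads (10 ug/mL final each) bridging L3MBTL1 (50 nM) and biotinylated K9-monomethylated H3(1-15) peptide (75 nM), after 30 min compound exposure at room temperature.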
KDM4E inh – qHTS Assay for Inhibitors of Human Jumonji Domain Containing 2E (JMJD2E); Lysine-specific demethylase 4E (Homo sapiens), B2RXH2; JMJD2E catalytic domain, FDH-coupled NADH fluorescence (FDH is formaldehyde dehydrogenase); Potency, µM (highest dose often 57.1 µM), for inactives: at the top dose activity change, negative = inhibition, most hits filed as inhibitors; 230,000 compounds, 1.6% hits; AID 2147, 2009; active = well fitted inhibition curve with a large enough effect, not every such curve was filed as active; inconclusive = small, poorly fitted or top-dose-only effect, or another doubt; inactive = no such curve, though single readings can be large or run the other way;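 also: 0% = wells with enzyme and -100% = buffer wells without enzyme; nearly all actives have a fitted effect of over 50% in size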
Active calls of the source: *; i = inactive; ? = inconclusive; nt = no result given; [ ] = another dose, or the depositor's remark. Unless noted, calls follow the shape of the dose curve; as a rule, active = well fitted curve in the direction sought with a large enough effect; inconclusive = small, poorly fitted or top-dose-only effect, or another doubt; inactive = no such curve, though single readings can be large; an effect the other way counts as inactive or inconclusive. Unless noted, % is scaled to controls: 0 for no effect and ±100 for the full control effect; potency is read from the fitted curve at half-maximal effect.

SMILES | GCN5L2 inh | APEX1 inh | RECQ1 helicase | BLM inh | L3MBTL1 block | KDM4E inh
O=C(Nc1ccc2ccccc2c1)c1nn(C23CC4CC(CC(C4)C2)C3)cc1Br | -3% | 4.5µM* | -8% | 1% | -8% | -4%
N[C@@H](Cc1cc(I)c(O)c(I)c1)C(=O)O | ? | 0% | ? | 0% | 5% | 2%
CCCN(CCC)[C@@H]1CCc2c(F)ccc(O)c2C1 | nt | -3% | 4% | nt | nt | -6%
O=C1CN=C(c2ccccc2)c2cc(Cl)ccc2N1CC1CC1 | -17% | nt | nt | -4% | nt | nt
Cc1ccnc(-n2c(C)cc(C=C3C(=O)N(C)C(=S)N(C)C3=O)c2C)c1 | -3% | 8% | 40µM* | -12% | -6% | -28%
C=C1Nc2ccccc2C(=O)N1c1ccccc1C | 4% | nt | nt | -1% | nt | nt
Cc1occc1C(=O)Nc1ccccc1 | 10% | -7% | -8% | 0% | nt | nt
C[Se]C[C@H](N)C(=O)O | -12% | -6% | -3% | nt | nt | 18µM*
O=C(N/N=C/c1c(O)n(CCc2ccccc2)c(=O)[nH]c1=O)c1ccncc1 | -4% | 3% | -6% | -5% | -18% | 28µM*
CCc1ccc(-n2c(O)c(/C=N/N3CCCCC3c3cccnc3)c(=O)[nH]c2=O)cc1 (centres undefined) | -6% | 6% | -3% | 3% | 10% | 9%
CC(C)c1c(CN(C)[C@@H](C)Cc2ccccc2)n(C)n(-c2ccccc2)c1=O | 4%[21.4 µM] | nt | 0%[25.9 µM] | -4%[21.4 µM] | nt | 4%[25.5 µM]
O=C(N/N=C/c1c(O)n(CCc2ccc(F)cc2)c(=O)[nH]c1=O)c1ccccc1 | -10% | 0% | -1% | -1% | nt | 20µM*
c1cc2cc(c1)C[n+]1ccc(c3ccccc31)NCc1ccc(cc1)CNc1cc[n+](c3ccccc13)C2 | 12% | ? | i | 251% | nt | 18µM*
Cc1ccc(Cn2cccc(C(=O)Nc3ccc(C)c(Cl)c3)c2=O)cc1 | -4% | nt | nt | -2% | nt | nt
CCN(CC)c1ccc(N=Cc2c(O)n(-c3ccccc3)c(=O)[nH]c2=O)cc1 | -1% | 0% | 13% | -16% | nt | 7.9µM*
COc1ccc(N2C(=O)NC(=O)/C(=C/c3ccc([N+](=O)[O-])s3)C2=O)cc1 | -15% | ? | ? | -3% | nt | 20µM*
CC1=C2[C@@H]3OC(=O)[C@@H](C)[C@@H]3CC[C@]2(C)C=CC1=O | 12%[21.4 µM] | nt | -3%[25.9 µM] | 4%[21.4 µM] | nt | 5%[25.5 µM]
CC(=O)O[C@H]1C(=O)[C@@]2(C)C([C@H](OC(=O)c3ccccc3)[C@]3(O)C[C@H](OC(=O)[C@H](O)[C@@H](NC(=O)c4ccccc4)c4ccccc4)C(C)=C1C3(C)C)[C@]1(OC(C)=O)CO[C@@H]1C[C@@H]2OC(=O)[C@H](C)NC(=O)c1ccc(-c2c3ccc(=O)cc-3oc3cc(O)ccc23)c(C(=O)O)c1 (some centres undefined) | ? | 3.2µM* | 3.2µM* | 3.2µM* | nt | nt
N[C@@H](Cn1oc(=O)[nH]c1=O)C(=O)O | -2% | ? | -11% | 1% | nt | 20µM*
CC(C)c1cccc(O)c(=O)c1 | -5% | -2% | 25% | 2% | -1% | 7.9µM*
O=C1OC2(c3cc(Br)c(O)cc3Oc3c2cc(Br)c(O)[c]3[Hg])c2ccccc21 (centres undefined) | nt | 13µM* | nt | nt | nt | nt
O=P(c1ccccc1)(c1ccccc1)N1CC2(CC2)CC(O)(c2ccccc2)C1 (centres undefined) | nt | -3% | 0% | -2% | nt | -11%
O=C1NC(=O)N(Cc2ccc(F)cc2)C(=O)/C1=C\c1ccc(N2CCCC2)cc1 | -29% | -3% | -28% | -27% | -25% | -26%
CC[C@H]1C(=O)OC[C@H]1Cc1cncn1C | 10%[21.4 µM] | 6%[21 µM] | i | 5%[21.4 µM] | nt | 4%[25.5 µM]

Compound activity: PubChem, National Center for Advancing Translational Sciences (NCATS)
